Records with an inconclusive call do not appear. A call without a number means that no potency is given here. Calls of active or inactive are those of the source. Calls follow the shape of the dose curve; as a rule, active = well fitted cell-killing curve with a large enough effect in the repeat runs; inconclusive = weak or mixed curves, or effect the other way; inactive = no such curve, though single readings can be large or run the other way.
test: qHTS assay to identify small molecule antagonists of the retinoid-related orphan receptor gamma (ROR-gamma) signaling pathway - cell viability counter screen (AID 1159520); settings: Tet-on RORgamma CHO cells viability, ATP luminescence, 16 h; series mostly up to 92.4 µM; also: nearly all actives have a fitted effect of over 50% in size
From the text: U.S. Tox21 Program National Center for Advancing Translational Sciences [NCATS] NIH Chemical Genomics Center [NCGC] U.S. Environmental Protection Agency [EPA] National Institutes of Environmental Health Sciences [NIEHS] National Toxicology Program [NTP] U.S. Food and Drug Administration [FDA] Tox21 Assay Overview: Nuclear steroid hormone receptors are involved in many biological processes including inflammatory responses, cell proliferation, and apoptosis. Environmental factors or compounds disrupting these nuclear receptor pathways and gene expression may promote susceptibility to immunotoxicants and autoimmune diseases. One important group of these expression factors are the retinoid-related orphan receptors. To assess compounds that may interfere with the retinoid-related orphan receptor gamma (ROR-gamma) transcription factor, a cell-based luciferase assay was used. The CHO cell-based assay utilizes a TET-inducible ROR expression factor and ROR response element-LUC reporter gene. Reporter gene activity was induced using Doxycycline Hyclate and measured after 16 hr incubation. Tet-on ROR gamma CHO cells were used to screen against the Tox21 10K compound library for cytotoxicity by measuring the viability of the cells based on the quantitation of the ATP.
Tox21 Assay Protocol Summary: Tet-on ROR gamma CHO cells were dispensed at 1,000 cells in 4 uL of culture medium per well into white wall/solid bottom 1536-well plates using a Multidrop Combi (Thermo Scientific, Waltham, MA) dispenser. Following incubation at 37 C and 5% CO2 for 4 hr, 23 nL of compounds dissolved in DMSO, positive controls or DMSO only were transferred by a Pintool station (Kalypsys, San Diego, CA) and after 2 hr incubation at 37 C, one ul of 1 uM (final concentration) of Doxycycline Hyclate was added to all the wells by using a Flying Reagent Dispenser (FRD) (Aurora Discovery, San Diego, CA). After 16 hr incubation at 37 C and 5% CO2, 5 uL of CellTiter-Glo reagent (Promega Corporation, Madison, WI) was added to each assay plate using FRD. After 30 min incubation at room temperature, luminescence was quantified on a ViewLux plate reader (Perkin Elmer, Waltham, MA).

| Structure (SMILES) | Potency |
| --- | --- |
| CC(O)C(C)O (stereo not given) | inactive |
| CCc1ccc2c(c1)C(=O)c1ccccc1C2=O | inactive |
| CC(=O)c1cccnc1 | inactive |
| O=c1c2ccccc2oc2ccccc12 | inactive |
| CCCCOc1ccc(N)cc1 | inactive |
| O=C(O)c1ccccc1[N+](=O)[O-] | inactive |
| CCCOC(C)=O | inactive |
| CCCCCCCCOCCCN | inactive |
| O=C(O)c1ccc(O)c(O)c1 | inactive |
| CC(C)CCCCCCCOC(=O)c1ccc(C(=O)OCCCCCCCC(C)C)c(C(=O)OCCCCCCCC(C)C)c1 | inactive |
| CCCCCCCCC(=O)OCC(C)OC(=O)CCCCCCCC (stereo not given) | inactive |
| CCCCOC(=O)CC#N | inactive |
| CCN(CCCCOC(=O)c1ccc(OC)c(OC)c1)C(C)Cc1ccc(OC)cc1 (stereo not given) | inactive |
| CCCCCCCCCC(C)C=O (stereo not given) | inactive |
| C=CC(C)(O)CC/C=C(/C)CCC=C(C)C (stereo not given) | inactive |
| OCC(O)c1ccccc1 (stereo not given) | inactive |
| O=C(OCCOCCOCCOC(=O)c1ccccc1)c1ccccc1 | inactive |
| CC1(COc2ccc(CC3SC(=O)NC3=O)cc2)CCCCC1 (stereo not given) | inactive |
| N#Cc1ccc(CC(=O)c2cccc(C(F)(F)F)c2)cc1 | inactive |
| c1ccc(CN(Cc2ccccc2)Cc2ccccc2)cc1 | inactive |

| Structure (SMILES) | Potency |
| --- | --- |
| FC(F)(Cl)C(F)(Cl)Cl | inactive |
| Clc1cccc(C(c2ccc3nc[nH]c3c2)n2ccnc2)c1 (stereo not given) | inactive |
| CC(=O)S[C@H](C(=O)N[C@H]1Cc2ccccc2[C@H]2CCC[C@@H](C(=O)O)N2C1=O)C(C)C | inactive |
| CCC(=O)O[C@]1(C(=O)COC)[C@@H](C)C[C@H]2[C@@H]3CCC4=CC(=O)C=C[C@]4(C)C3(F)[C@@H](O)C[C@@]21C (stereo not given in full) | inactive |
| CCOc1cc(OCC)c(C(C)=O)cc1OCC | inactive |
| O=C(O)COCC(=O)O | inactive |
| Cc1cc(C)c(C)c(O)c1 | inactive |
| COc1ccc(C(=O)c2ccc(C)cc2)c(O)c1 | inactive |
| CO[C@@H]1[C@@H](O[C@@H]2O[C@H](C)[C@@H](O[C@H]3C[C@@](C)(O)[C@@H](O)[C@H](C)O3)[C@H](N(C)C)[C@H]2O)[C@@H](CC=O)C[C@@H](C)[C@@H](O[C@@H]2CC[C@H](N(C)C)[C@@H](C)O2)/C=C/C=C/C[C@@H](C)OC(=O)C[C@H]1OC(C)=O | inactive |
| C=CC(=O)OCCCCCCCCCC | inactive |
| C[C@H]1C[C@H]2[C@@H]3CCC4=CC(=O)C=C[C@]4(C)[C@@]3(F)[C@@H](O)C[C@]2(C)[C@@]1(O)C(=O)COP(=O)(O)O | inactive |
| Cc1ccc2ccccc2c1[N+](=O)[O-] | inactive |
| O=C1c2ccccc2C(=O)c2c1ccc(O)c2O | inactive |
| Cc1ccc2c(Cl)cc(Cl)c(O)c2n1 | inactive |
| CC1(C)CC(=O)CC(C)(C)N1 | inactive |
| N#CCCCC(C#N)CCC#N (stereo not given) | inactive |
| CC(C(=O)O)c1ccc(/C=C2\CCCCC2=O)cc1 (stereo not given) | inactive |
| CC(C)(C)c1ccc(CCC=O)cc1 | inactive |
| Cc1cc(SC2=C(O)C[C@@](CCc3ccc(N)cc3)(C(C)C)OC2=O)c(C(C)(C)C)cc1CO | inactive |
| O=[N+]([O-])c1cccc(I)c1 | inactive |
